In assay [1] the test system is Human papillomavirus type 1a protein E7 (residues 44-93). Put plainly: HPV1a E7 fragment binders on microarrays, primary screen, biochemical, small-molecule microarray, residues 44-93, 635 nm fluorescence (AID 1108).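 Note: E7 fragment applied at 1 µg/mL in TBST for 1 h at 4 C; score combines spot fluorescence with its signal to noise ratio.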 The conditions noted are these: small-molecule microarray binding, fluorescence 635 nm; higher = more signal.
Assay [2] is described as follows: modulators of HCV replicon luciferase signal, primary screen, HCV replication inhibitor project, Huh7 cells, luciferase reporter (AID 1109).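 Note: huh7 hepatoma cells harbouring a luciferase neomycin HCV replicon reporter; luciferase luminescence as measure of HCV replicon replication; test concentration not given here.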 The conditions noted are these: 48 h, higher = more signal. A general note: Replicon systems follow genome replication, usually without infectious particles.
Assay [3] concerns the target Left-right determination factor 2 (Homo sapiens) (UniProt O00292). Put plainly: LEFTY2 binders on small-molecule microarrays, primary screen, biochemical, small-molecule microarray, 635 nm fluorescence scan (AID 1110). The conditions noted are these: LEFTY2 binding, higher = more signal.
Assay [4] concerns the target Calmodulin-1 (Homo sapiens) (UniProt P0DP23). Kind of assay: CALM1 binders on microarrays, EGTA buffer, profiling panel, biochemical, small-molecule microarray, Cy5-labelled CALM1 (AID 1111).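 Note: labelled calmodulin applied in Tris saline Tween buffer holding calcium plus EGTA and DTT.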 Particulars: Cy5-CALM1 binding fluorescence, higher = more signal.
Assay [5] has the same target. Put plainly: calcium-bound CALM1 binders on microarrays, profiling panel, artefact control for SMM control-protein annotation, biochemical, small-molecule microarray, Cy5-labelled CALM1, plus calcium (AID 1112).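 Note: score merges spot fluorescence with signal to noise from triplicate slides.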 The conditions noted are these: Cy5-CALM1 binding fluorescence, higher = more signal.
Assay [6] in a line: small-molecule microarray binders of probe aWnt5a, primary screen, biochemical, biotinylated probe, 635/667 nm fluorescence (AID 1113).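 Note: score merges 667 nm fluorescence intensity with signal-to-noise per printed feature.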 Particulars: higher = more signal.
Assay [7] can be described thus: small-molecule microarray binders of probe aShh, primary screen, biochemical, biotinylated probe, 635/667 nm fluorescence (AID 1114).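 Note: probe is biotin-labelled aShh protein from a stem cell growth factor screen; measures binding of labelled protein to compounds printed on the slide; score merges feature fluorescence at 667 nm with signal-to-noise.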 Particulars: higher = more signal.
Assay [8] in a line: small-molecule microarray binders of probe aNog, primary screen, biochemical, biotinylated probe, 635/667 nm fluorescence (AID 1115).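 Note: probe is biotinylated aNog protein used at 0.15 µg/mL for 1 h at 4 C; z-score combines 667 nm fluorescence of each spot with its signal to noise.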 The conditions noted are these: higher = more signal.
Assay [9] deals with Torsin-1A-interacting protein 1 (Homo sapiens) (UniProt Q5JTV8). Kind of assay: LAP1 binders from COS7 cell lysate, primary screen, small-molecule microarray, 635/667 nm fluorescence (AID 1116). The conditions noted are these: COS7-hLAP1 lysate binding, 635 nm fluorescence, higher = more signal.
Sequence of Torsin-1A-interacting protein 1 (Homo sapiens) (Q5JTV8 whole entry, looked up): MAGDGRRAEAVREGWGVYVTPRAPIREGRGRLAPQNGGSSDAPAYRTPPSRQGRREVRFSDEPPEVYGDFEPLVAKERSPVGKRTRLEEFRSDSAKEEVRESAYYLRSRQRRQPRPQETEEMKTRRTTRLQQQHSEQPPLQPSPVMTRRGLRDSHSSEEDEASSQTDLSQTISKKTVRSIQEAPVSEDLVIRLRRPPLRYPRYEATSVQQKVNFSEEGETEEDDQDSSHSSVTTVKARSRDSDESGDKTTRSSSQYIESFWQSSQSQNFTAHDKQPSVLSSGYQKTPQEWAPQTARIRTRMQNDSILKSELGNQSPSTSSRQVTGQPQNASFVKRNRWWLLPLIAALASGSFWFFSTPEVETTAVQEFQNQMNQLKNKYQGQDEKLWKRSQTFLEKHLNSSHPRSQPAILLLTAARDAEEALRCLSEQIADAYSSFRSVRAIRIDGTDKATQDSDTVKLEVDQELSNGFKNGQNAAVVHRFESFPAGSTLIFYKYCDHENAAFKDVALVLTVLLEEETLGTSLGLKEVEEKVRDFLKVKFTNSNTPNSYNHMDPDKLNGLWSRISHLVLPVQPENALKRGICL
Assay [10] concerns the target Alpha-bungarotoxin (Bungarus multicinctus) (UniProt P60615). Put plainly: alpha-bungarotoxin binders on microarray, profiling panel, artefact control for SMM control protein annotation, biochemical, small-molecule microarray, Alexa647 label, 635/667 nm fluorescence (AID 1117). The conditions noted are these: alpha-BTX-A647 binding fluorescence, higher = more signal.

Structures are written as SMILES.

The values that follow come from PubChem BioAssay.

Sequence of Alpha-bungarotoxin (Bungarus multicinctus) (P60615 whole entry, looked up): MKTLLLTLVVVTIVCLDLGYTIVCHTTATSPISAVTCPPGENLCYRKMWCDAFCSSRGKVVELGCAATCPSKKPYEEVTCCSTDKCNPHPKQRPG
Sequence of Left-right determination factor 2 (Homo sapiens) (O00292 whole entry, looked up): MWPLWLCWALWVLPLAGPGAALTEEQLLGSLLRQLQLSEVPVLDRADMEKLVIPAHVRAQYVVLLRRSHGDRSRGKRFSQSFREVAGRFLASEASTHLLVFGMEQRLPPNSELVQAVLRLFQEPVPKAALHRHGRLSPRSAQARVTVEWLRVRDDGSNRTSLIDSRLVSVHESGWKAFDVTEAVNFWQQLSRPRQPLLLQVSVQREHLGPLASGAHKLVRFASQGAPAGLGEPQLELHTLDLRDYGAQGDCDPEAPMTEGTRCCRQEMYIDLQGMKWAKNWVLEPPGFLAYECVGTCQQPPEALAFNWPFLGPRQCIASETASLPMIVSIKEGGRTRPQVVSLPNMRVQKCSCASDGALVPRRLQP

Turning to `C[C@]1(C(=O)NC2CC2)c2ccccc2C(=O)N(Cc2ccc(OC(F)(F)F)cc2)[C@H]1c1ccc(CO)cc1`, the composite z-score in assay [1] was -0.633; in assay [3], -1.07; in assay [4], -0.42; in assay [5], 0.479; in assay [6] it was -0.0792; in assay [7], -0.0243. The results for the composite z-score in assay [8], in assay [9] and in assay [10] were 0.625, 0.297 and 0.585, respectively. Moreover, the z-score in [2] is -0.144.
Turning to `COc1ccc([Si](C)(C)[C@@H]2[C@@H](CCO)O[C@]3(C(=O)N(Cc4cccc(N5C(=O)c6cccc7cccc5c67)c4)c4ccccc43)[C@H]2C)cc1`, the composite z-score in assay [1] was 1.21; in assay [3] it was -0.385; in assay [4], 0.831; in assay [5], 0.978; in [6], -0.0758; in [7], 0.0815. Further, the composite z-score in assay [8] stood at 0.0601; in assay [9], 0.0561; in assay [10], 0.578. In [2], the z-score is -4.47.
In the case of `CC[C@@H]1[C@H]2C3C(=O)N(CC)C(=O)C3CC(=O)[C@H]2[C@H](c2ccc(C)cc2)N1S(=O)(=O)c1ccc(C)cc1` (stereo not given in full), the composite z-score in assay [1] was 1.4; in assay [3], 0.174; in assay [4], 1.01; in assay [5], 0.715; in assay [6], -0.124; in assay [7], -0.0035. Further, the figures for the composite z-score in assay [8], in [9] and in [10] were -0.115, -0.154 and 0.484, respectively. The z-score in assay [2] was -2.17.
Turning to `COC(=O)C1(Cc2ccccc2)C=C2C(=C(C(C)C)C(=O)C2C)CN1` (stereo not given), the composite z-score in assay [1] was -0.549; in assay [3], -1.41; in assay [4] it was 1.09; in assay [5], 1.54; in [6], 0.152; in [7], 0.109. Further, the composite z-score is 0.593 in assay [8], 1.73 in assay [9] and -0.473 in [10]. The same molecule yielded a z-score in assay [2] of -0.735.
Regarding `CC(C)(C)OC(=O)CC[C@]1(C(=O)NCCN2CCOCC2)N=C(c2ccc(OCCCO)cc2)O[C@H]1c1ccccc1`, the composite z-score in assay [1] is 1.18; in [3], -0.103; in assay [4], 1.78; in assay [5], 0.598; in [6] it was -0.0203; in [7] it was -0.153. Moreover, the composite z-score in assay [8] was 0.593; in [9], -0.299; in assay [10], 1.57. In assay [2], this molecule yielded a z-score of 0.0186.
Regarding `COC(=O)[C@@]1(Cc2ccc(OC)cc2)[C@H]2c3cc(C(=O)N(C)C)n(Cc4ccccc4)c3C[C@H]2CN1C(=O)c1ccccc1`, the composite z-score was 1.34 in assay [1]; -0.367 in assay [3]; 1.63 in assay [4]; 1.03 in assay [5]; -0.0681 in assay [6]; -0.12 in assay [7]. Further, the composite z-score in [8] is -0.759; in assay [9] it was -0.681; in assay [10], 0.187. The molecule further displayed a z-score in assay [2] of -1.66.
On to `CC(=O)n1cc(C(O)C2C=CC3C(=O)N(c4ccccc4)C(=O)C3N2Nc2ccccc2)c2ccccc21` (stereo not given), for which the composite z-score in assay [1] is -0.175; in assay [3], -0.183; in assay [4], 0.735; in [5], 0.671; in assay [6], 0.13; in assay [7], 1.21. In addition, the composite z-score in assay [8] came to 0.974; in assay [9], 1.09; in [10] it was 1.41. The molecule further returned a z-score in assay [2] of -1.95.
For the molecule `Cc1ccc(S[C@]2(C(=O)NC(C)C)CC(=O)N(Cc3ccccc3C(F)(F)F)[C@@H]2c2ccc(CO)cc2I)cc1`, the composite z-score in [1] was 0.187; in assay [3], -0.796; in [4], -0.301; in assay [5], 0.0016; in [6], -0.13; in assay [7], -0.0769. Besides, the composite z-score in assay [8] was -0.0965; in assay [9], -0.0123; in assay [10], 1.65. The molecule further registered a z-score in assay [2] of -2.54.
`O=c1cccc(-c2cccc(Cl)c2)o1`: the composite z-score in [1] is 0.0546; in assay [3] it was 0.128; in [4], -0.137; in assay [5] it was -0.137; in assay [6], -0.228; in assay [7], -0.338. Moreover, the composite z-score is -0.229 in assay [8], 0.432 in assay [9] and 0.0698 in assay [10]. This molecule had a z-score in assay [2] of 0.268.
Turning to `COc1ccc(NN2C(C(O)c3ccccn3)C=CC3C(=O)N(C4CCCCC4)C(=O)C32)cc1` (stereo not given), the composite z-score in [1] was 1.41; in assay [3], -0.188; in [4], 1.58; in assay [5], 0.37; in [6], 0.0391; in assay [7], 0.0875. The composite z-score in [8] is 1.17; in assay [9] it was 0.766; in assay [10], 0.887. The z-score in assay [2] was -0.602.
For the molecule `CN(C)CCCN1C(=O)[C@@]2(c3ccc([N+](=O)[O-])cc3)CC(=O)N(CC34CC5CC(CC(C5)C3)C4)[C@@H]2c2ccc(CO)cc21`, the composite z-score in [1] was 0.869; in [3], -0.741; in assay [4] it was -0.301; in [5], -0.828; in assay [6], -0.152; in [7], 0.111. Besides, the composite z-score is -0.302 in assay [8], -0.301 in [9] and -0.0251 in assay [10]. For the same molecule, the z-score in assay [2] is -1.49.
Consider `[N-]=[N+]=Nc1ccccc1[C@@H]1OC(c2ccc(OCCCO)cc2)=N[C@]1(CCS(=O)(=O)c1ccccc1)C(=O)NCCN1CCOCC1`, for which the composite z-score in assay [1] was found to be 1.47; in assay [3] it was 0.382; in assay [4] it was 0.03; in assay [5], 0.0093; in assay [6] it was 0.0814; in assay [7] it was 0.337. Further, the composite z-score in assay [8] stood at 0.675; in [9], 1.26; in assay [10] it was 0.737. The molecule further yielded a z-score in assay [2] of -0.485.
Regarding `C=CCN1C(=O)[C@@]2(O[C@@H](CCO)[C@H]([Si](C)(C)c3ccc(OC)cc3)[C@H]2C)c2cc(N3C(=O)c4ccccc4Oc4ccccc43)ccc21`, the composite z-score in assay [1] is -0.719; in assay [3], 0.163; in assay [4], 1.4; in [5] it was 0.927; in assay [6], 0.0181; in [7], -0.186. The results for the composite z-score in assay [8], in assay [9] and in [10] were 0.0061, 0.669 and 0.328, respectively. For the same molecule, the z-score in assay [2] is -5.16.
As for `COCCCNC(=O)[C@@]1(Sc2ccc(C)cc2)CC(=O)N(Cc2cc(C(F)(F)F)cc(C(F)(F)F)c2)[C@@H]1c1ccc(CO)cc1`, the composite z-score in assay [1] was 1.07; in [3], -0.223; in assay [4] it was 0.0267; in assay [5], -0.683; in assay [6], -0.096; in assay [7], 0.0136. The composite z-score in assay [8] is -0.0069; in assay [9], 0.156; in [10], 2.13. This molecule showed a z-score in assay [2] of -0.168.
On to `COc1ccc(C(O)C2C=CC3C(=O)N(c4ccccc4)C(=O)C3N2Nc2ccccc2)cc1OCc1ccccc1` (stereo not given), for which the composite z-score was 1.48 in assay [1]; 0.0977 in [3]; 0.552 in assay [4]; 0.734 in assay [5]; 0.165 in assay [6]; 0.123 in [7]. Moreover, the figures for the composite z-score in [8], in [9] and in assay [10] were 1.26, 0.618 and 1.4, respectively. For the same molecule, the z-score in [2] is -0.412.
As for `COc1cc(CO)cc(I)c1O[C@H]1C=C(C(=O)NCCO)C[C@@H](NCc2ccccc2F)[C@@H]1O`, the composite z-score in assay [1] is 0.509; in assay [3], 0.365; in [4], -0.154; in assay [5], -0.327; in [6], -0.264; in assay [7], -0.138. The values for the composite z-score in assay [8], in assay [9] and in assay [10] were -0.103, 1.4 and 0.109, respectively. In assay [2], this molecule yielded a z-score of -2.62.
In the case of `CC=CC(O)C1C=CC2C(=O)N(c3ccccc3)C(=O)C2N1Nc1ccccc1` (stereo not given), the composite z-score in [1] is 1.19; in assay [3] it was 0.215; in assay [4], 0.667; in assay [5], 0.362; in assay [6] it was 0.136; in assay [7] it was 0.304. In addition, the results for the composite z-score in [8], in assay [9] and in [10] were 1.16, 1.1 and 1.89, respectively. The molecule also had a z-score in assay [2] of 0.527.
